ADAM10 inh: human ADAM10 inhibitors, primary screen, biochemical, QFRET, HTS; AID 720582, 2013; inhibition, % at 7 µM; recombinant ADAM10, EDANS/DABCYL FRET peptide cleavage, 3 h; Disintegrin and metalloproteinase domain-containing protein 10 (Homo sapiens), O14672; actives 0.62% (n = 370,000);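 active = inhibition above a per-campaign cutoff equal to the mean of compounds falling between control-based bounds plus 3 SD, cut at about 20% in these data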;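 also: 0% = DMSO wells while the 100% control is not disclosed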
ADAM17 inh: ADAM17 inhibitors, primary screen, biochemical, QFRET | recombinant ADAM17, EDANS/DABCYL FRET peptide cleavage | inhibition, % at 6.95 µM | actives 0.83% (n = 370,000);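 active = inhibition above the mean of compounds lying between control limits plus 3 SD, set per campaign, cut at about 8.5% in these data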;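 also: 0% = DMSO-only wells as the low control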
Target sequence (P78536 215-824 limits assumed): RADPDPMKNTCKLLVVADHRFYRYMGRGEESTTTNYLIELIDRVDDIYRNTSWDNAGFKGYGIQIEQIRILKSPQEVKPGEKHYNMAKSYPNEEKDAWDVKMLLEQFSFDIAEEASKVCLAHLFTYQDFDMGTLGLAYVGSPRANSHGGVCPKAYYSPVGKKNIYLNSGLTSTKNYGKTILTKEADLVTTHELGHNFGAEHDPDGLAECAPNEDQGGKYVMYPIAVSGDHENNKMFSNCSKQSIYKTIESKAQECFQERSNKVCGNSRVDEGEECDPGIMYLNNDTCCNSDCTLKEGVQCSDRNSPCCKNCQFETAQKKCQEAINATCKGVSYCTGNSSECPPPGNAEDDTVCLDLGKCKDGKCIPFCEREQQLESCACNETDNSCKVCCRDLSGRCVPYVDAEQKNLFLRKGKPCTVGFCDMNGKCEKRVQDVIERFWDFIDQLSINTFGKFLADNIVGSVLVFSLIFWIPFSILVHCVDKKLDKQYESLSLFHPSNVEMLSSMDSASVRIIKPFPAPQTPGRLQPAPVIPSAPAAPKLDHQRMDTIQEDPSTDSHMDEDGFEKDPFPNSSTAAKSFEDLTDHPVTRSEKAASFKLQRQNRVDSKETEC
APOBEC3G inh: APOBEC3G DNA deaminase inhibitors, primary screen, biochemical, fluorescence, single-stranded DNA substrate, uHTS. inhibition, % at 20 µM. recombinant A3G, ssDNA deamination FAM/TAMRA fluorescence. actives 0.28% (n = 330,000). AID 493012, 2011;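 active = inhibition of at least 40% at 20 µM, with no more than 30% in the related APOBEC3A deaminase screen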;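 also: plate controls were DMSO wells with A3G for no effect and wells lacking A3G enzyme for full effect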
NRP1-CendR mod: modulators of CendR peptide binding to NRP-1, primary screen, biochemical, fluorescence polarization, uHTS; Neuropilin-1 (Homo sapiens), O14786; actives 0.85% (n = 360,000); AID 602438, 2012; FAM-RPARPAR peptide binding to NRP-1; inhibition, % at 25 µM;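 active = inhibition or corrected inhibition above about 18%, plus a signal ratio from 0.5 to 1.5, limit read from the data, passing the limit was not always enough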
APOBEC3A inh: APOBEC3A ssDNA deaminase inhibitors, primary screen, selectivity assay for APOBEC3G inhibitor project, biochemical, FAM/TAMRA oligo cleavage fluorescence; DNA dC->dU-editing enzyme APOBEC-3A (Homo sapiens), P31941; recombinant A3A, FAM/TAMRA ssDNA deamination fluorescence; inhibition, % at 20 µM; actives 0.41% (n = 330,000); AID 493011, 2011;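 active = at least 40% inhibition at 20 µM here, with at most 30% in a related deaminase screen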;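 also: plate controls were A3A with DMSO for no effect and wells lacking A3A enzyme for full effect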
A3G conf: APOBEC3G deaminase inhibitor retest, confirmation, biochemical, fluorescence, single-stranded DNA substrate, single concentration; inhibition, % at 20 µM; AID 493152, 2011; recombinant A3G ssDNA deaminase, UDG/FAM-TAMRA fluorescence; shares compounds with APOBEC3G inh; actives 72% (n = 890);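 active = inhibition reaching a set limit in any replicate at 20 µM, the limit being 80% of the first screen's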
UDG ctr A3G: E. coli UDG inhibitors, confirmation, counter-screen for APOBEC3G inhibitor project, biochemical, single concentration, fluorescence, FAM/TAMRA oligo | shares compounds with APOBEC3G inh | 710 tested, under 10 active | inhibition, % at 20 µM | UDG counterscreen;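 active = compounds giving 40% or more inhibition at 20 µM in any one of the three replicates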;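 also: plate controls were DMSO wells with UDG and oligo for no effect and DMSO wells lacking both for full effect; inhibitors lower the FAM signal released by uracil excision and alkaline cleavage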
Active calls of the source: *; / = no result given. Rows were chosen to be rich in hits. Some 2.4% of all compounds tested hit in one or more screens of this group.

SMILES	ADAM10 inh	ADAM17 inh	APOBEC3G inh	NRP1-CendR mod	APOBEC3A inh	A3G conf	UDG ctr A3G
Cc1occc1-c1n[nH]c(=S)n1-c1ccccc1	-2	0	42*	13	-2	14*	-5
Cc1ccc(-n2c(SCC(=O)Nc3ccc(S(=O)(=O)Nc4nccs4)cc3)nnc2-c2cccs2)cc1	5	1	/	/	/	/	/
C=CCN(CC#CC(=C)C)CC1CC1	-8	-3	/	/	/	/	/
CCn1nc([N+](=O)[O-])c(C(C#N)c2nc3ccccc3n2C)c(Cl)c1=O (centres undefined)	-10	1	-5	15	-3	/	/
O=C(CNS(=O)(=O)c1ccc(Br)s1)N1CCN(c2ccccn2)CC1	-8	-4	/	/	/	/	/
COC(=O)C(Cc1c[nH]c2ccccc12)NC(C)=O (centres undefined)	0	-2	-8	4	-6	/	/
Cc1ccc(C)c(N(CC(=O)NN=C2CCN(C)CC2)S(=O)(=O)c2ccccc2)c1	8	4	51*	-1	-1	-1	5
C[C@H](CO)N1C[C@H](C)[C@@H](CN(C)S(=O)(=O)c2cccs2)Oc2ccc(NC(=O)Nc3ccccc3)cc2C1=O	13	4	-3	0	-1	/	/
CN(C)C(=O)N1CCN(C(=O)[C@H]2O[C@@H](n3ccc(N)nc3=O)[C@H](O)[C@@H]2O)CC1	-2	-1	/	/	/	/	/
Cc1cc(C)c2c(=O)n(CC(=O)Nc3cccc(Cl)c3C)sc2n1	-15	-8	72*	-11	7	83*	-3
O=c1cc(CN2CCN(c3ccc(O)cc3)CC2)nc2scc(-c3ccccc3)n12	-7	-3	73*	-12	16	9	/
Clc1ccccc1-c1nn2c(-c3ccncc3)nnc2s1	/	/	49*	2	1	25*	-1
Cc1c(Cc2ccc3c(c2)OCO3)sc(NC(=O)C2CC2)c1C(N)=O	-1	-2	48*	-11	0	31	/
COc1ccc(NC(=O)C2CCN(C(=O)Cc3ccccc3)CC2)cc1OC	-8	-2	-10	2	-5	/	/
COCC(=O)N[C@H]1C[C@@H]2O[C@H](CO)CC[C@@H]2O[C@@H]1CCc1ccc(-c2ccccc2)cc1	3	0	/	/	/	/	/
COc1cc(/C=N/n2c(-c3ccccc3)n[nH]c2=S)cc(OC)c1O	-6	-8	48*	1	-10	64*	-7
COc1ccc(CN2C(=O)[C@]3(NCCc4c3[nH]c3ccc(OC)cc43)c3cc(F)ccc32)cc1	11	4	/	/	/	/	/
Cc1cccn2c(=O)c3cc(C(=O)NCc4ccco4)c(=N)n(CCOCCO)c3nc12	/	/	58*	1	27	29	/
O[C@@H]1CN(CC2CCCCC2)[C@@H](c2ccccc2)C[C@H]1n1cc(C2CC2)nn1	2	7	/	-4	/	/	/
Fc1cccc(Cl)c1/C=N/n1c(-c2cccnc2)n[nH]c1=S	14	5	46*	-8	-3	76*	-5
Cc1ccsc1/C=N/n1c(-c2ccco2)n[nH]c1=S	6	-4	42*	2	0	77*	-3
CCN(CC)c1ccc(NC(=O)c2cccc(C)c2)cc1S(=O)(=O)Nc1ccccc1OC	25*	13*	49*	-4	4	54*	3
OCc1ccccc1OCc1ccccc1	-4	-2	/	/	/	/	/
S=C(c1ccc(-c2cccc(Cl)c2)o1)N1CCOCC1	5	4	43*	-3	-3	26	0
Cc1c(C(=O)NCc2ccccc2)oc2ccc(S(=O)(=O)N3CCCC3)cc12	-1	1	0	-1	2	/	/
SMILES	ADAM10 inh	ADAM17 inh	APOBEC3G inh	NRP1-CendR mod	APOBEC3A inh	A3G conf	UDG ctr A3G
C=C(C)C(=O)Nc1cccc(C2=NOC3(C2)C[C@@H](C(N)=O)N(C(=O)c2cc([N+](=O)[O-])cc([N+](=O)[O-])c2C)C3)c1 (some centres undefined)	8	8	44*	-8	11	59*	-4
Clc1ccccc1-c1nnc2sc(-c3ccncc3)nn12	-9	1	-10	-9	-3	/	/
COc1ccccc1NNC(=O)C(O)(c1ccccc1)c1ccccc1	7	1	56*	4	1	-2	/
C[C@@H](NC(=O)c1nc[nH]c1C(=O)NCCCCCNC(=O)OC(C)(C)C)c1ccccc1	2	-1	-5	7	-3	/	/
N#Cc1cccc(-c2ccccc2C(=O)NC2CCCCN(Cc3ccc(Cl)cc3)C2=O)c1 (centres undefined)	-1	-1	/	/	/	/	/
O=C(O)c1ccc(/C=N/n2cc(-c3ccccc3)[nH]c2=S)cc1	-20	-10	58*	-6	-5	80*	-4
COC(=O)CCC(=O)OC1(C)C(=O)C=C2C=C(C3CC3)N(C3CC3)C=C2C1=O (centres undefined)	-20	-6	0	14	1	/	/
Oc1ccc2ccccc2c1/C=N/Nc1ccccc1	-2	2	40	8	-3	/	/
COc1ccc2c(CC(=O)Nc3ccc(OC)c(S(=O)(=O)N4CCOCC4)c3)coc2c1	2	3	-5	-11	-2	/	/
Cc1ccc(/C=N/n2c(-c3ccncc3)n[nH]c2=S)s1	-4	-2	49*	-7	-6	82*	-4
S=c1[nH]nc(-c2ccncc2)n1/N=C/C=C/c1ccco1	2	0	57*	-30	11	74*	2
S=c1[nH]nc(NCCCN2CCOCC2)s1	-1	-5	44*	-6	-4	47*	-37
COc1ccc(/C=N/NC(=O)c2ccn[nH]2)cc1CSc1ccccn1	6	-2	-4	18	-1	/	/
Cc1ccc(S(=O)(=O)/C(C#N)=C/c2c(N3CCCCC3)nc3ccccn3c2=O)cc1	-4	-3	49*	-17	-2	-3	-3
Cc1ccc(N=Cc2cccc(O)c2O)c(C)c1	2	1	75*	-14	5	31*	/
O=S(=O)(c1c(F)cccc1F)N1CCCC2CCCCC21 (centres undefined)	-5	0	53*	3	-1	4	5
Cc1ccc(-c2c3c([nH]c(=S)c2C#N)CCCC3)o1	-16	-8	49	-63	30	/	/

Assay outcomes deposited in PubChem BioAssay by several laboratories.
